Laboratory results from ChEMBL document CHEMBL4513216, “Probing the Open Global Health Chemical Diversity Library for Multistage-Active Starting Points for Next-Generation Antimalarials” (ACS Infect Dis, 2020).
The whole screen tested about 68,000 compounds, of which about 2,700 (4%) showed an effect of 50% or more. The sample as a whole holds a higher share of strong results than the screen did.

The molecules below were run on Plasmodium berghei (assay: Screen against P. berghei liver stage (PbLuc), transformed with Luciferase, at 2uM). Details: tested at 2 uM.
Type: functional, HepG2

Row | SMILES | INHIBITION [%]
1 | CCc1nc(CN2CCCN(C(=O)CCc3ccco3)CC2)cs1 | 44.12
2 | CC(C)NC(=O)NC(C)c1nc(-c2ccccc2)cs1 (configuration not stated) | -22.08
3 | CCC(CN1CCCC1)NC(=O)C1(c2cccc(F)c2)CC1 (configuration not stated) | 6.64
4 | N#CC1(NC(=O)COC(=O)Cn2cccn2)CCCC1 | -40.04
5 | CCCn1cc(C(=O)NC(C)c2c(C)nn(CC)c2C)c(C)n1 (configuration not stated) | 51.19
6 | CC(=O)NC(C(=O)N(C)Cc1nnc2n1CCC2)C(C)C (configuration not stated) | -63.33
7 | CCO[C@@H]1CC[C@H]2[C@H]1OCCN2C(=O)CC1=CCCCC1 | -32.82
8 | CCS(=O)(=O)c1ncc(CN(C)C)n1Cc1ccccc1 | -2.93
9 | O=C(Cn1cc(C(=O)O)ccc1=O)NCc1ccc(F)c(Cl)c1 | 11.14
10 | COc1ccnc(NCc2ccccc2Cn2cccn2)n1 | -136.67
11 | CCC(C)Oc1cc(C(=O)Nc2nccs2)ccn1 (configuration not stated) | 41.05
12 | CN1CC(=O)N(c2cnn(C)c2)CC12CCN(Cc1ccccc1)C2 (configuration not stated) | 15.96
13 | CN(CCCSc1ccccc1)C(=O)Cn1ncc(N(C)C)cc1=O | 8.2
14 | O=C(CCCOc1ccccc1F)Nc1cc[nH]n1 | -9.47
15 | COc1ccc2c(=O)ccn(CC(=O)O)c2c1 | 16.54
16 | CN(C)CCN1CCN(Cc2cccs2)Cc2cccnc21 | 31.96
17 | CC(=O)c1cccc(NC(=O)CCn2nc(-c3cccs3)oc2=O)c1 | 15.28
18 | C=C(C)CN1CCC(c2n[nH]c(C3CC3)n2)CC1 | 52.98
19 | Cc1nsc(C(=O)NCCc2ccc(S(N)(=O)=O)cc2)n1 | -43.28
20 | CN1CCCC(c2cccc(-c3cccc(C(F)(F)F)c3)n2)C1 (configuration not stated) | 38.64
21 | COc1ccc(N(C)C(=O)C2CN(C)CCO2)cc1F (configuration not stated) | 71.05
22 | CCCc1cc(NC2CCc3nc(C(C)C)nn3C2)n2ncnc2n1 (configuration not stated) | -43.09
23 | Cc1noc(-c2ccc(Oc3cccc(CN4CCCC4)c3F)nc2)n1 | -9.95
24 | CCNC(=O)[C@@H]1CCCN1C1(C(=O)NC)CCC1 | 10.65
25 | Cn1cccc1C(=O)NC(C)(C(N)=O)c1cccc(C(F)(F)F)c1 (configuration not stated) | -23.95
26 | Cc1cnn(CC(=O)NCC2CCN(c3cc(Cl)ccc3C)C2)c1 (configuration not stated) | 80.06

Row | SMILES | INHIBITION [%]
27 | Fc1cccnc1O[C@@H]1CN(Cc2ccccn2)[C@@H]2CCCO[C@@H]21 | 66.64
28 | CNC(=O)COC1COC2(CCN(Cc3cccnc3)CC2)C1 (configuration not stated) | 28.88
29 | CCNC(=O)[C@@H]1C[C@H](N)CN1C1CCN(c2ccccc2OC)CC1 | 23.64
30 | Cc1cccc(NC(=O)C2CCCN2C(=O)c2ccco2)c1C (configuration not stated) | 58.53
31 | Cc1[nH]c2cc(C3CCN(C(=O)c4ccccn4)CC3)nn2c(=O)c1C | 9.9
32 | COCCN1C(=O)CC(N2CCN(c3ccc(F)cc3)CC2)C1=O (configuration not stated) | 39.9
33 | COCCN1C[C@H]2CN(C(=O)NC(C)C)CCN2C1=O | 58.6
34 | CC(=O)N1CCC(Oc2ccc(C#N)cn2)CC1 | -1.02
35 | CCCOC(C)C(=O)N1CCC(O)(c2ccc3nc(C)ccc3c2)CC1 (configuration not stated) | 52.66
36 | Cc1nnc(CN(Cc2cccc(Cl)c2)C(C)C)o1 | 41.05
37 | O=C(C1CCCCN1Cc1nc(-c2ccco2)no1)N1CCCC1 (configuration not stated) | -113.33
38 | CC(=O)N1N=C(c2ccccc2)OC1C(=O)NCCc1ccc(C)cc1 (configuration not stated) | 34.18
39 | Cc1noc([C@H]2C[C@@H]3CCN(C(=O)N(C)C)C[C@H]3O2)n1 | -7.58
40 | O[C@@H]1C[C@@H](c2nc(-c3ccc(F)cc3)no2)N(C2CCOCC2)C1 | 51.2
41 | O=C(CN1CC(c2nc(-c3ccco3)no2)C1)NCC1CCCO1 (configuration not stated) | 23.01
42 | COC(=O)C1CCCN1C(=O)c1ccc(Br)cc1F (configuration not stated) | 61.96
43 | CSCC(=O)N1CCc2c(cnc(C)c2-c2noc(-c3cc[nH]n3)n2)C1 | 18.84
44 | Cc1nc(C)n(CC2CCCCN2CCC(=O)Nc2cc(C)on2)n1 (configuration not stated) | -14.71
45 | O=C(Nc1ccccc1)[C@H]1O[C@H](CCN2CCNCC2)CC[C@@H]1O | 51.81
46 | Brc1ccc(NCCCOC2CCOCC2)nc1 | -11.28
47 | O=C(NCCN1CCCC(CO)C1)c1ccc2sccc2c1 (configuration not stated) | 13.99
48 | CN(Cc1ccc(F)cc1)CC1(O)CCN(C(=O)c2ccn(C)n2)C1 (configuration not stated) | -21.42
49 | CCc1nc(CC(=O)N2CCC(C(=O)N3CCCC3)CC2)cs1 | -30.23
50 | CC1CCCN(CCCNC(=O)Cc2csc(-c3ccoc3)n2)C1 (configuration not stated) | 50.61
51 | O=C(Nc1ccccc1)N1CCc2nc(C(=O)N3CCCC3)sc2CC1 | -18.86
52 | COc1ccc2c(C)nc(N3CCN([C@H]4CCCC[C@@H]4O)CC3)nc2c1 | -104.21

Row | SMILES | INHIBITION [%]
53 | CN(Cc1ccncc1)C1COC2(CCN(Cc3ccco3)CC2)C1 (configuration not stated) | 45.36
54 | Cc1ccc(NCc2ncc(C(C)(C)C)o2)c(Cl)c1 | -32.82
55 | Cc1cc(C(=O)N2CCCC(n3ccnc3C)C2)c(C)s1 (configuration not stated) | -0.55
56 | COc1cc(C(C)=O)ccc1OC12CCCN(CC1)C2 (configuration not stated) | -18.6
57 | CCc1ncncc1C(=O)NCCNS(=O)(=O)c1ccc(C)cc1 | -41.64
58 | Cc1cc(C)n(CCN2CCC(N(C)Cc3noc(C4CC4)n3)C2)n1 (configuration not stated) | 12.66
59 | O=S1(=O)NCC2(CCCN(Cc3ccccn3)C2)Oc2ncccc21 (configuration not stated) | -30.35
60 | Cc1cccc(C(=O)N2CCCC[C@]3(C)NC(=O)CCC[C@H]23)n1 | 49.48
61 | Cc1nc(C2CCCN2C(=O)c2ccc(F)cc2)ncc1C(N)=O (configuration not stated) | 21.33
62 | CCCNC(=O)CN1CCN(Cc2csc(C(C)(C)C)n2)CC1 | 22.1
63 | CCc1ccccc1OC1CN(C(=O)c2ccnc(OC)c2)C1 | 72.94
64 | Cc1noc(C)c1C(=O)NCCN1CCOCC1 | 63.46
65 | CCOC(=O)CC(c1ccc(OC)cc1)c1c(O)n[nH]c1C (configuration not stated) | -43.9
66 | CCn1cnnc1C1CCN(C(=O)COc2ccccc2OC)CC1 | -16.51
67 | O=C(NCc1cnn2cccnc12)C1CC2(CCNCC2)CN1 (configuration not stated) | -1.33
68 | O=S(=O)(NCC1OCCc2cn(CC3CCOCC3)nc21)C1CC1 (configuration not stated) | 24.43
69 | CC(C)c1nc(CN2CCc3onc(-c4cccc(F)c4)c3C2)no1 | -18.57
70 | Cc1ccc(NC2CCN(C(=O)c3ccc(C)o3)CC2)nn1 | -47.54
71 | Cc1nc(CO[C@@H]2CN(Cc3ccsc3)[C@@H]3COC[C@@H]32)cs1 | 24.43
72 | CSCCCNc1ncnc2cccc(F)c12 | 28.79
73 | Cc1noc(COCC(=O)N2CCCC(c3nccs3)C2)n1 (configuration not stated) | -7.96
74 | CC(=O)N1CCC2(CC1)CN(C(C)=O)CC21CCNC1=O (configuration not stated) | 24.36
75 | CCC1c2ccsc2CCN1C(=O)NCc1ccc(C)nc1 (configuration not stated) | 11.09
76 | Cc1noc(C)c1CN1CCC2(CC1)NC(=O)CC2c1ccccc1 (configuration not stated) | 20.01
77 | Cc1nsc(NC2CCOC3(CCCC3)C2)n1 (configuration not stated) | 62
78 | CCc1nc2ccccc2c(=O)n1CC1(O)CCN(C(=O)C2CC2)CC1 | 29.89

Row | SMILES | INHIBITION [%]
79 | CNC(=O)C1CCC(NC(=O)c2cc(C3CC3)n(C(C)(C)C)n2)CC1 (configuration not stated) | 37
80 | Cc1nc(CN2CCC(N3CCN(C)C3=O)CC2)no1 | 40.17
81 | Cc1c(C(=O)NCCC(=O)N2CCCC2)cccc1-c1ccccn1 | 59.67
82 | CN1C[C@H](O)[C@]2(CCN(Cc3ccc(F)c(F)c3)C2)S1(=O)=O | 6.4
83 | Cc1ccc(S(=O)(=O)N2CCC(Oc3cccnn3)CC2)c(C)c1 | 71.06
84 | Cc1cnc2c(S(=O)(=O)NCC3CCN(C4CC4)C3)cccc2c1 (configuration not stated) | 51.21
85 | O=C(NCc1c(F)cccc1Cl)c1cc(CN2CCCC(O)C2)on1 (configuration not stated) | 52.51
86 | COCc1nccc(C2CCCN(Cc3ccc(SC)cc3)C2)n1 (configuration not stated) | 35.63
87 | CNC(=O)c1cc2c(nc1N(C)C)CCN(c1ncccn1)CC2 | -31.3
88 | Cc1noc(C)c1CN1CC[C@@H]2O[C@@H](COCC(C)C)CC[C@@H]21 | 13.87
89 | Cc1cccc(C2CC(=O)Nc3c2c(=O)[nH]n3C(C)C)c1 (configuration not stated) | -36.73
90 | O=C(NCC1CCCO1)c1nc2c(s1)CCCN2Cc1ccccc1 (configuration not stated) | 29.3
91 | N#CCCN(Cc1cccnc1)C(=O)c1ccc(OCC2CC2)cc1 | 56.89
92 | COc1ccc(N2CCN(C(=O)CCc3n[nH]c(C)n3)CC2=O)cc1 | 62.3
93 | CCOc1cc2c(cc1CNC(Cc1cccs1)c1nccs1)OCO2 (configuration not stated) | -52.9
94 | COC(=O)[C@H](C)NC(=O)Cn1ccc2ccc(F)cc21 | 0.08
95 | N#Cc1cc(F)c(N2CCC(NS(=O)(=O)c3cccs3)CC2)c(F)c1 | 24.17
96 | O=C(CCc1cc2n(n1)CCN(CCCn1cccc1)C2)N1CCCC1 | 5.1
97 | O=C(NCc1nccs1)N1CCOC(c2ccccc2Cl)C1 (configuration not stated) | -71.45
98 | CCN(CC)c1ncc(CNCC2CCCn3ccnc32)s1 (configuration not stated) | -6.64
99 | CCCC(=O)NC1CCCN(Cc2cccs2)C1 (configuration not stated) | 53.65
100 | CCc1[nH]c2c(CNC(=O)C3CCS(=O)(=O)CC3)cc(C)cc2c1C | 13.65
101 | CN(C)c1cc(C2CCCN(S(=O)(=O)C3CCCC3)C2)ccn1 (configuration not stated) | 29.89
102 | COc1ccc(C2CCCCCN2S(N)(=O)=O)cc1 (configuration not stated) | -16.65
